Results from PubChem BioAssay (NCI).
The panel holds about 83,000 compounds, 20% with a hit somewhere; the sample as a whole holds those more often.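 96-well plates, one dose, 48 hours. Percent growth reported; active if below 10.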 Active and inactive are the calls of the source.

Assays:
Assay in all cases: NCI-60 one-dose screen, 48 h (100 = growth as untreated, 0 = no growth, -100 = all killed)
Conditions in all cases: 10 µM unless noted
HCT-15 colon = system: HCT-15 colon
HT29 colon = system: HT29 colon
SNB-75 CNS = system: SNB-75 CNS
SNB-19 CNS = system: SNB-19 CNS
PC-3 prostate = system: PC-3 prostate
SK-MEL-5 melanoma = system: SK-MEL-5 melanoma
UACC-62 melanoma = system: UACC-62 melanoma
LOX IMVI melanoma = system: LOX IMVI melanoma
SK-MEL-28 melanoma = system: SK-MEL-28 melanoma
U251 CNS = system: U251 CNS

Measured: growth

COc1ccc(Sc2[nH]c(C(C)=O)c3ccccc23)cc1
inactive: HCT-15 colon 53.9% | HT29 colon 47.6% | SNB-75 CNS 48.1% | SNB-19 CNS 67.1% | PC-3 prostate 52.1% | SK-MEL-5 melanoma 45.1% | UACC-62 melanoma 47.1% | LOX IMVI melanoma 71.9% | SK-MEL-28 melanoma 84.1%

O=[N+]([O-])c1cccc(CN(Cc2cccc([N+](=O)[O-])c2O)c2ccccc2)c1O
inactive: HCT-15 colon 69.4% | HT29 colon 56.1% | SNB-75 CNS 86.1% | SNB-19 CNS 92% | PC-3 prostate 71.1% | SK-MEL-5 melanoma 90.5% | LOX IMVI melanoma 79.6% | SK-MEL-28 melanoma 96.7%

CCCCn1c(=O)c(/C=C/C(=O)/C=C/c2ccc(OC)cc2)cc2cc(Cl)ccc21
inactive: HCT-15 colon 27.5% | SNB-75 CNS 84.9% | SNB-19 CNS 47.5% | PC-3 prostate 39.5% | SK-MEL-5 melanoma 78.9% | UACC-62 melanoma 76.2% | SK-MEL-28 melanoma 115%
active: HT29 colon 9.75% | LOX IMVI melanoma 9.25%

Cc1ccc(C2CC(c3ccc(Nc4nc(NCCO)nc(NCCO)n4)cc3)=NN2c2ccc(Cl)cc2)cc1 (stereo not given)
inactive: HCT-15 colon 47% | HT29 colon 30.5% | SNB-75 CNS 28.5% | SNB-19 CNS 75.5% | PC-3 prostate 33.5% | SK-MEL-5 melanoma 74.8% | UACC-62 melanoma 81.2% | LOX IMVI melanoma 40.9% | SK-MEL-28 melanoma 48.4%

CN(C)c1ccc(-c2ccc3[nH]c(=O)nc(-c4ccc(F)cc4)c3c2)cn1
inactive: HCT-15 colon 33.2% | HT29 colon 11% | SNB-75 CNS 11.2% | SNB-19 CNS 36.2% | PC-3 prostate 41.7% | SK-MEL-5 melanoma 20.3% | UACC-62 melanoma 28.4% | LOX IMVI melanoma 41.3% | SK-MEL-28 melanoma 69.2%

COc1ccc(NC(=O)c2sc3nc(C)c(C(C)=O)cc3c2N)cc1
inactive: HCT-15 colon 91.6% | HT29 colon 83.5% | SNB-75 CNS 88.3% | SNB-19 CNS 96.1% | PC-3 prostate 92% | SK-MEL-5 melanoma 93.8% | UACC-62 melanoma 92.9% | LOX IMVI melanoma 105% | SK-MEL-28 melanoma 94.1%

COc1ccc(/C=C/C(=O)C(CC2CCC2)C(=O)/C=C/c2ccc(OC)c(OC)c2)cc1OC
active: HCT-15 colon -35.4% | HT29 colon -51.1% | SNB-19 CNS -13.1% | PC-3 prostate -8.3% | SK-MEL-5 melanoma -76.6% | LOX IMVI melanoma -75.4% | SK-MEL-28 melanoma -4.06%
inactive: SNB-75 CNS 64.7%

CCCCCCN1C(=O)CN=C1Nc1ccc2cc3ccc(NC4=NCC(=O)N4CCCCCC)cc3nc2c1
inactive: HCT-15 colon 49% | HT29 colon 15.5% | SNB-19 CNS 48.4% | U251 CNS 22.1% | PC-3 prostate 51% | SK-MEL-5 melanoma 82.6% | UACC-62 melanoma 82.6% | SK-MEL-28 melanoma 85.9%
active: LOX IMVI melanoma -41.8%

O=C1CC(c2ccc(O)c(O)c2)Oc2cc(O)c([C@@H]3O[C@H](CO)[C@@H](O)[C@H](O)[C@H]3O)c(O)c21 (stereo not given in full)
inactive: HCT-15 colon 102% | HT29 colon 103% | SNB-19 CNS 102% | U251 CNS 98.1% | PC-3 prostate 97.3% | SK-MEL-5 melanoma 103% | UACC-62 melanoma 105% | LOX IMVI melanoma 104% | SK-MEL-28 melanoma 107%

COC(=O)/C=C/c1cc(OC(C)=O)c2c(c1)C(C(=O)OC)C(c1ccc(OC(C)=O)c(OC(C)=O)c1)O2 (stereo not given)
inactive: HT29 colon 11% | SNB-19 CNS 23.1% | PC-3 prostate 12% | UACC-62 melanoma 32.6% | LOX IMVI melanoma 14.1% | SK-MEL-28 melanoma 50.5%
active: HCT-15 colon 7.82% | U251 CNS 7.2% | SK-MEL-5 melanoma -19%

C#CC[C@@H]1C[C@]2(C)[C@H]3CC[C@@H]4[C@H]5[C@H](C(=C)C)CC[C@]5(C(=O)O)CC[C@@]4(C)[C@]3(C)CC[C@H]2C(C)(C)[C@H]1O
inactive: HCT-15 colon 32% | HT29 colon 35.9% | SNB-19 CNS 56.8% | U251 CNS 26.3% | SK-MEL-5 melanoma 74.5% | UACC-62 melanoma 72.2% | LOX IMVI melanoma 44.3% | SK-MEL-28 melanoma 92%
active: PC-3 prostate 4.77%

N#Cc1c(-c2ccc(F)cc2)nc(N=Nc2c(O)[nH]c3ccccc23)nc1N1CCOCC1
inactive: HCT-15 colon 66.9% | HT29 colon 78.4% | SNB-19 CNS 70.1% | PC-3 prostate 64.1% | SK-MEL-5 melanoma 64.7% | UACC-62 melanoma 48.8% | LOX IMVI melanoma 74.9% | SK-MEL-28 melanoma 72.3%

O=C(O)C(C(=O)O)c1cccc2ccccc12
inactive: HCT-15 colon 104% | HT29 colon 94.9% | SNB-19 CNS 98.3% | U251 CNS 99.5% | PC-3 prostate 100% | SK-MEL-5 melanoma 103% | UACC-62 melanoma 96.8% | LOX IMVI melanoma 97.4% | SK-MEL-28 melanoma 111%

CC(=O)c1ccc(NC(=O)CSc2nnc(-c3cc(-c4ccc(C)cc4)nc4ccccc34)o2)cc1
active: U251 CNS -59.8%
inactive: HCT-15 colon 56.7% | HT29 colon 68.2% | SNB-19 CNS 43.2% | PC-3 prostate 53.4% | SK-MEL-5 melanoma 68.7% | UACC-62 melanoma 90.7% | LOX IMVI melanoma 31.9% | SK-MEL-28 melanoma 99.3%

NS(=O)(=O)c1ccc(N2Cc3cc(Cl)ccc3OC3=C2C(=O)N(CC2CCCCC2)C3=O)cc1
active: HCT-15 colon -79.2% | HT29 colon -67.4% | SNB-19 CNS -6.19% | U251 CNS -91.3% | PC-3 prostate -61.9% | SK-MEL-5 melanoma -94.4% | UACC-62 melanoma -76.1% | LOX IMVI melanoma -86.2% | SK-MEL-28 melanoma -93.1%

O=C1CCc2ccccc2N1
inactive: HCT-15 colon 103% | HT29 colon 102% | SNB-19 CNS 96.2% | U251 CNS 102% | PC-3 prostate 102% | SK-MEL-5 melanoma 98.9% | UACC-62 melanoma 97.6% | LOX IMVI melanoma 94.4% | SK-MEL-28 melanoma 104%

Nc1c(C(=O)Nc2ccccn2)sc2nc3c(cc12)C(=O)CCC3
inactive: HCT-15 colon 28.5% | HT29 colon 12.4% | SNB-19 CNS 28.2% | U251 CNS 29.5% | PC-3 prostate 37.9% | SK-MEL-5 melanoma 17.1% | UACC-62 melanoma 34.9% | LOX IMVI melanoma 44.4% | SK-MEL-28 melanoma 56.4%

CN1C(=O)c2cc(Cl)nc3c(NC(=O)c4cccc(Cl)c4)c(Cl)c(NC(=O)c4cccc(Cl)c4)c1c23
active: HCT-15 colon -83.9% | HT29 colon -57.7% | SNB-19 CNS 2.15% | PC-3 prostate -45.5% | SK-MEL-5 melanoma 4.57% | UACC-62 melanoma 6.83% | LOX IMVI melanoma -65.1% | SK-MEL-28 melanoma -32.2%

CCOC(=O)c1ccc(Nc2ncnc3ccc(NC(=O)c4ccccc4)cc23)cc1
inactive: HCT-15 colon 78.3% | HT29 colon 79.6% | SNB-19 CNS 99.9% | U251 CNS 94.1% | PC-3 prostate 83.1% | SK-MEL-5 melanoma 84.6% | UACC-62 melanoma 88.9% | LOX IMVI melanoma 87.8% | SK-MEL-28 melanoma 89.6%

O=C1c2ccccc2C(=O)c2c1oc1c2c(=O)[nH]c2ccccc21
inactive: HT29 colon 103% | SNB-75 CNS 113% | SNB-19 CNS 104% | U251 CNS 79% | PC-3 prostate 65.5% | SK-MEL-5 melanoma 79.7% | UACC-62 melanoma 88.7% | LOX IMVI melanoma 56.1% | SK-MEL-28 melanoma 112%

C=C1C(=O)O[C@H]2[C@H]1CC/C(COC(=O)CCCCCCCCC(=O)OC/C1=C/CC[C@@]3(C)O[C@H]3[C@H]3OC(=O)C(=C)[C@@H]3CC1)=C\CC[C@@]1(C)O[C@@H]21
active: HCT-15 colon -31.6% | HT29 colon -27.5% | PC-3 prostate -6.62% | SK-MEL-5 melanoma -32.6% | LOX IMVI melanoma -84.7% | SK-MEL-28 melanoma -12.8%
inactive: SNB-19 CNS 43.8% | U251 CNS 12.1%

C=C(C)[C@@H]1CC[C@]2(C(=O)O)CC[C@]3(C)[C@H](CC[C@@H]4[C@@]5(C)C[C@@H](CC#Cc6ccccc6C)C(=O)C(C)(C)[C@@H]5CC[C@]43C)[C@@H]12
inactive: HCT-15 colon 20.9% | HT29 colon 22.3% | SNB-19 CNS 40% | U251 CNS 25.4% | PC-3 prostate 31.4% | SK-MEL-5 melanoma 28.2% | UACC-62 melanoma 41.4% | LOX IMVI melanoma 43.6% | SK-MEL-28 melanoma 42.9%

CN(C)CCCn1c2c(c3cc(-c4ccco4)ccc3c1=O)C(=O)c1ccccc1-2
inactive: HCT-15 colon 54.4% | HT29 colon 21% | SNB-19 CNS 69.2% | U251 CNS 80.4% | PC-3 prostate 60% | SK-MEL-5 melanoma 78.3% | UACC-62 melanoma 50.9% | LOX IMVI melanoma 60.9% | SK-MEL-28 melanoma 103%

COc1ccc(-c2cc(C(=O)N3N=C(c4ccc(N)cc4)CC3c3ccc(OC)cc3)c3cc(OC)ccc3n2)cc1 (stereo not given)
inactive: HCT-15 colon 22.2% | HT29 colon 26.5% | SNB-19 CNS 58.1% | U251 CNS 48.7% | PC-3 prostate 42.5% | SK-MEL-5 melanoma 67.3% | UACC-62 melanoma 40.4% | LOX IMVI melanoma 41.3% | SK-MEL-28 melanoma 64.4%

C=C1C(=O)O[C@H]2[C@H]1CC/C(COC(=O)CCCCCCCC(=O)OC/C1=C/CC[C@@]3(C)O[C@H]3[C@H]3OC(=O)C(=C)[C@@H]3CC1)=C\CC[C@@]1(C)O[C@@H]21
inactive: SNB-19 CNS 55% | U251 CNS 32.3% | PC-3 prostate 15.2% | SK-MEL-5 melanoma 17.5% | SK-MEL-28 melanoma 20.7%
active: HCT-15 colon -4.93% | HT29 colon -8.08% | UACC-62 melanoma -10.2% | LOX IMVI melanoma -51.9%
